Data as given in PubChem BioAssay.
“And” between values parts separate entries of the source, which are not always exact repeats. Identical values can stand only once. The source made the active and inactive calls.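 Rule for the calls, unless noted: active = inhibition at or above 50% relative to wild type and mutant plate controls; inactive = inhibition below 50%.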

Assays:
[1] = reduction of polyQ htt aggregates in cells – imaging, exon1htt(103Q)mCFP cells, high-content imaging, primary screen (AID 483;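 active = visual image review flags a hit and inhibition of aggregation exceeds 20%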;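 note: compound exposure lasted 3 days before fixation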;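 for nuclei count: percent of the per-plate median nuclei count of sample wells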); conditions: exon1htt(103Q)mCFP cell line, aggregate imaging, at 2 µM; inhibition of aggregation: stronger effect = higher value; nuclei count: measured here: cell count, toxicity
[2] = endothelial E-selectin expression blockers – imaging, HUVEC, immunofluorescence, MLSMR starter and 10KST1 sets, primary screen (AID 487;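 active = visually confirmed hit in the image check and inhibition above 20%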;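 for inhibition: signal is fraction of cell area covered by stained E-selectin grains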;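 for nuclei count: 100% = median nuclei count of all wells on the same plate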); conditions: HUVEC TNFalpha-induced E-selectin immunofluorescence imaging, at 2 µM; inhibition: stronger effect = higher value; nuclei count: measured here: cell number, toxicity
[3] = Primary imaging screen for DUSP6 inhibitors that restore phospho-Erk in transfected HeLa cells, chemical complementation (AID 609;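 active = compounds giving at least 50% inhibition in the cell-based MKP-3 phosphatase rescue imaging test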;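 for inhibition: phospho-Erk level distribution per well compared with pooled transfected vehicle control wells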); conditions: HeLa MKP-3 transfected, phospho-Erk imaging KS statistic, at 10 µM, cells stimulated with TPA for 15 min
[4] = target: Dual specificity protein phosphatase 6 (Homo sapiens) (UniProt Q16828); assay: as above; conditions: HeLa MKP-3 transfected, phospho-Erk imaging KS statistic; at 10 µM; stronger effect = higher value; cells stimulated with TPA for 15 min
[5] = target: Voltage-gated potassium channel subunit beta-2 (Rattus norvegicus) (UniProt P62483); assay: inhibitors of rat Kvbeta2 reductase activity – biochemical, NADPH fluorescence, primary screen (AID 622;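 active = fluorescence slope higher than the sample average by over 3 SD, cut at about -0.22 in these data, passing the limit was not always enough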;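 note: slope of raw intensity against log time taken from 70 to 1610 s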); conditions: recombinant KvBeta, 4-cyanobenzaldehyde reduction, at 10 µM, stronger effect = higher value
[6] = target: Voltage-gated potassium channel subunit beta-2 (Rattus norvegicus) (UniProt P62483); assay: enhancers of rat Kvbeta2 NADPH turnover – biochemical, NADPH fluorescence, primary screen (AID 623;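 active = NADPH fluorescence slope more negative than the mean of all samples by about 3 SD, 99.7% confidence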;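 note: fluorescence intensity change per second fitted from 20 to 320 s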); conditions: Recombinant KvBeta, NADPH fluorescence decrease slope, 10 min; at 10 µM; stronger effect = lower value
[7] = target: Alpha-2C adrenergic receptor (Homo sapiens) (UniProt P18825); assay: compounds altering alpha2C-coupled GIRK flux – cell-based, HEK293 alpha2C/GIRK1/2, thallium flux, primary screen (AID 624;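 active = fluorescence slope after compound addition differing from the mean of all screened samples at 99.7% confidence, in either direction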;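 note: slope of fluorescence ratio to pre-addition baseline per second over 15 to 24 s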); conditions: thallium flux BTC fluorescence, at 10 µM, actives lie on both sides
[8] = inhibitors of larval lipid processing in zebrafish, primary screen, whole organism, PED6 fluorescence, gall bladder and intestine (AID 686;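 active = a full or partial loss of lipid-probe fluorescence in the fish gall bladder, intestine or both, judged by eye; inactive = no fluorescence loss, or compound toxic to the fish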;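 note: larvae 5 to 7 days old with five fish per well; signal comes from phospholipase A2 cleavage of quenched PED6 carried via bile; overnight exposure to compound and PED6 before scoring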); conditions: Zebrafish larvae PED6 lipid processing, fluorescence scoring; screened at 20 µM (by protocol)
[9] = loss of swimming-algae plug formation – whole organism, Chlamydomonas reinhardtii, WT vs cilia-less mutant, absorbance, 96-well, primary screen (AID 463189); conditions: Chlamydomonas reinhardtii gravitaxis, OD600 absorbance, 2 days; at 10 µM; stronger effect = higher value;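 note: 0% = wild type cc124 cells in DMSO and 100% = ciliumless bld1 mutant cells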
[10] = blockers of RIG-like receptor reporter activation – cell-based, Sendai virus stimulus, luciferase, 10K MLSCN set, TLR/RLR signaling modifier project, primary screen (AID 602276;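 active = inhibition at or above 50% at 10 µM; inactive = inhibition below 50%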;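 note: firefly luciferase from ISG56 promoter only with Renilla not read in this screen; 0% = Sendai virus plus DMSO and 100% = medium plus DMSO without virus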); conditions: HEK293 RL24 IRF3 luciferase reporter, at 10 µM, stronger effect = higher value
[11] = TLR3 IRF3 reporter activation blockers – cell-based, poly I:C stimulus, luciferase, 10K MLSCN set, primary screen (AID 602277;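 active = inhibition of the reporter signal at or above 50%; inactive = inhibition below 50%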); conditions: HEK293-TLR3 RL24 IRF3 luciferase reporter, at 10 µM, stronger effect = higher value
[12] = measured here: cell density z-score
[13] = measured here: nuclear c-Myc green intensity z-score
[14] = measured here: nuclear pErk red intensity z-score, stronger effect = higher value

Sequence of Voltage-gated potassium channel subunit beta-2 (Rattus norvegicus) (P62483 whole entry, looked up): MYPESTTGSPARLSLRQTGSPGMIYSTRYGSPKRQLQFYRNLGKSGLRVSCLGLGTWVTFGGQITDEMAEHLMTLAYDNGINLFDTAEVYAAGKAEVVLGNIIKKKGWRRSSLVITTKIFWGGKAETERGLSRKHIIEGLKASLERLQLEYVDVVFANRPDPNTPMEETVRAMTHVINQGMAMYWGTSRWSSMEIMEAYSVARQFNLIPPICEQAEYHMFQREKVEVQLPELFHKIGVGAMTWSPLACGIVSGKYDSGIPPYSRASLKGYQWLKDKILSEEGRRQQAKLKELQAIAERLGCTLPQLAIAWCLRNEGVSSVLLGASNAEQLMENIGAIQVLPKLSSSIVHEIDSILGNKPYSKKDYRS
Sequence of Alpha-2C adrenergic receptor (Homo sapiens) (P18825 whole entry, looked up): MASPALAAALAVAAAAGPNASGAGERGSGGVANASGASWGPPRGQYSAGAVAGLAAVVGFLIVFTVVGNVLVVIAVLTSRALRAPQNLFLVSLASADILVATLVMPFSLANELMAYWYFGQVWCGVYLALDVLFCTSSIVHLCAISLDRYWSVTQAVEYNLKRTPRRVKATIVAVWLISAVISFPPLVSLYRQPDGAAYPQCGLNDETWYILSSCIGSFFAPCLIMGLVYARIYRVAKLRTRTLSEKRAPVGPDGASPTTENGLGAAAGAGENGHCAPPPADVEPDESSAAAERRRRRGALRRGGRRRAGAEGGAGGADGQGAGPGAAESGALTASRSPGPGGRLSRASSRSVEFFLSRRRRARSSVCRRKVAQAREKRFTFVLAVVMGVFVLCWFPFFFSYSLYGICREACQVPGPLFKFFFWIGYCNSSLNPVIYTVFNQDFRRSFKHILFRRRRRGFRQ
Sequence of Dual specificity protein phosphatase 6 (Homo sapiens) (Q16828 whole entry, looked up): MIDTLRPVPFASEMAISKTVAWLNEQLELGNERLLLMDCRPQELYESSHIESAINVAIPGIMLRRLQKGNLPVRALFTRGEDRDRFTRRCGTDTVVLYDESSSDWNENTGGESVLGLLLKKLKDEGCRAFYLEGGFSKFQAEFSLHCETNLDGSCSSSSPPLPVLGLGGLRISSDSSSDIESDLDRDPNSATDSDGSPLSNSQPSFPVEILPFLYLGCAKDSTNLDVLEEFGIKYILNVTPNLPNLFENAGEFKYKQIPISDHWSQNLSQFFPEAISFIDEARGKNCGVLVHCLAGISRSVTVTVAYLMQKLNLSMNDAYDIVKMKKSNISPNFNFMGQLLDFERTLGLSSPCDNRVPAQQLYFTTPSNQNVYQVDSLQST

Compound | inhibition of aggregation [1] | nuclei count [1] | inhibition [2] | nuclei count [2] | z-score [3, 12] | z-score [3, 13] | z-score [3, 14] | inhibition [4] | fluorescence slope [5] | NADPH fluorescence slope [6] | slope [7] | outcome [8] | inhibition [9] | inhibition [10] | inhibition [11]
O=C(c1ccc(F)cc1)C1CCN(CCn2c(=O)[nH]c3ccccc3c2=O)CC1 | -3.2% (inactive) | 96.4% | -46.9% (inactive) | 112% | 0.976 | 0.365 | 0.163 | 14.6% (inactive) | -0.453 (inactive) | -6.9e-05 (inactive) | 0.00505 (inactive) | inactive | 4.84% (inactive) and -9.28% (inactive) | 0.811% (inactive) | 31.8% (inactive)
O=C(O)CCC(=O)Nc1ccc(S(=O)(=O)Nc2nccs2)cc1 | -13.3% (inactive) | 93.6% | -59.2% (inactive) | 110% | -1.01 | 2.12 | 1.88 | 1.38% (inactive) | -0.504 (inactive) | -5.7e-05 (inactive) | 0.00423 (inactive) | inactive | 5.01% (inactive) | 21.6% (inactive) | 37.7% (inactive)
Cc1cc(C)nc(NS(=O)(=O)c2ccc(N)cc2)n1 | -9.6% (inactive) | 104% | -28.5% (inactive) | 107% | -0.395 | 0.0726 | -0.14 | -3.03% (inactive) | -0.51 (inactive) | -5.4e-05 (inactive) | 0.00415 (inactive) | inactive | -15% (inactive) | 15.1% (inactive) | 26.9% (inactive)
COc1ccc(CN(CCN(C)C)c2ccccn2)cc1 | -1.2% (inactive) | 105% | -37.9% (inactive) | 113% | -0.442 | -0.558 | 1.54 | 3.45% (inactive) | -0.507 (inactive) | 9.4e-06 (inactive) | 0.00533 (inactive) | inactive | 3.64% (inactive) and 20.5% (inactive) | 16.8% (inactive) | 30.1% (inactive)
COc1cc2nc(N3CCN(C(=O)C4COc5ccccc5O4)CC3)nc(N)c2cc1OC (centres undefined) | -4.2% (inactive) | 100% | -103% (inactive) | 123% | 0.0825 | -0.753 | -0.892 | -0.493% (inactive) | -0.435 (inactive) | -3.3e-05 (inactive) | 0.00431 (inactive) | inactive | -6.99% (inactive) and 1.78% (inactive) | 5.11% (inactive) | 24.7% (inactive)
Nc1ccc(C(=O)O)c(O)c1 | 3.1% (inactive) and 6.7% (inactive) | 99.9% and 81.7% | -66.9% (inactive) and -44% (inactive) | 121% and 120% | 0.96 and 0.975 | -0.574 and 0.166 | 0.314 and -1.51 | 3.59% (inactive) and 13.3% (inactive) | -0.483 (inactive) and -0.504 (inactive) | -1.6e-05 (inactive) and -1e-05 (inactive) | 0.00463 (inactive) and 0.00637 (inactive) | inactive | -10.5% (inactive) and -2.41% (inactive) | 5.21% (inactive) and 16.9% (inactive) | 9.44% (inactive) and 29.7% (inactive)
NS(=O)(=O)c1cc2c(cc1Cl)NCNS2(=O)=O | -4.8% (inactive) | 107% | -46.3% (inactive) | 102% | -0.71 | -0.153 | -1.04 | -0.493% (inactive) | -0.428 (inactive) | 1.8e-05 (inactive) | 0.00467 (inactive) | inactive | 0.566% (inactive) and -18.6% (inactive) | 15.2% (inactive) | 40.7% (inactive)
C[N+](C)(C)CCCCCCCCCC[N+](C)(C)C | -3.9% (inactive) | 89.1% | -38.7% (inactive) | 126% | -0.332 | -0.124 | -0.205 | 7.39% (inactive) | -0.47 (inactive) | -5.9e-05 (inactive) | 0.00465 (inactive) | inactive | 0.674% (inactive) and 0.681% (inactive) | -7.67% (inactive) | 7.68% (inactive)
CC(=O)OCC1=C(C(=O)O)N2C(=O)[C@@H](NC(=O)Cc3cccs3)[C@H]2SC1 | -14.4% (inactive) | 85.4% | -35% (inactive) | 116% | -0.65 | -0.0505 | -0.555 | 17.3% (inactive) | -0.429 (inactive) | -5.9e-05 (inactive) | 0.00483 (inactive) | inactive | 7.69% (inactive) and 18.3% (inactive) | 10.9% (inactive) | 35.2% (inactive)
CN1Cc2c(N)cccc2C(c2ccccc2)C1 (centres undefined) | 5.1% (inactive) | 95.3% | -73% (inactive) | 131% | -0.942 | 0.0925 | 1.7 | 3.45% (inactive) | -0.505 (inactive) | -5.7e-05 (inactive) | 0.00524 (inactive) | inactive | 70.5% (active) and 60.3% (active) | 9.51% (inactive) | 22.5% (inactive)
CN(C)CCOC(C)(c1ccccc1)c1ccccn1 (centres undefined) | 21.5% (inactive) | 111% | -17.5% (inactive) | 132% | -0.381 | 0.211 | -0.829 | 33% (inactive) | -0.52 (inactive) | 2.3e-06 (inactive) | 0.00491 (inactive) | inactive | -2.11% (inactive) and -8.4% (inactive) | 2.29% (inactive) | 19.2% (inactive)
Cc1cccc(CN2CCN(C(c3ccccc3)c3ccc(Cl)cc3)CC2)c1 (centres undefined) | -13.4% (inactive) | 103% | -28.5% (inactive) | 122% | -0.832 | -0.304 | -0.398 | 1.48% (inactive) | -0.508 (inactive) | -3.3e-06 (inactive) | 0.00615 (inactive) | inactive | -15.7% (inactive) | 6.06% (inactive) | 30.8% (inactive)
CC1(C)O[C@@H]2C[C@H]3[C@@H]4C[C@H](F)C5=CC(=O)C=C[C@]5(C)[C@@]4(F)[C@@H](O)C[C@]3(C)[C@]2(C(=O)CO)O1 | -15.7% (inactive) | 58% | -6.4% (inactive) | 102% | 1.28 | -0.179 | -0.732 | 27.1% (inactive) | -0.489 (inactive) | 1.8e-05 (inactive) | 0.00523 (inactive) | inactive | -10.3% (inactive) | 5.68% (inactive) | 56.9% (active)
CCc1nc(N)nc(N)c1-c1ccc(Cl)cc1 | -35.2% (inactive) | 76.3% | -93.1% (inactive) | 108% | -1.21 | 2.44 | -0.22 | 12.4% (inactive) | -0.503 (inactive) | 1.5e-05 (inactive) | 0.00459 (inactive) | inactive | 37.1% (inactive) | 18.7% (inactive) | -1.71% (inactive)
CC(=O)[C@@]1(O)CC[C@H]2[C@@H]3C[C@H](C)C4=CC(=O)C=C[C@]4(C)[C@@]3(F)[C@@H](O)C[C@@]21C | 10.8% (inactive) | 60.1% | -32.9% (inactive) | 121% | 0.696 | 0.132 | 1.25 | 7.39% (inactive) | -0.416 (inactive) | -5e-05 (inactive) | 0.0055 (inactive) | inactive | -2.25% (inactive) | 13.2% (inactive) | 38.7% (inactive)
CCCCNC(=O)NS(=O)(=O)c1ccc(C)cc1 | 10.9% (inactive) | 99.2% | -56.6% (inactive) | 107% | 0.542 | -0.348 | -1.78 | 9.37% (inactive) | -0.454 (inactive) | 3.1e-05 (inactive) | 0.00531 (inactive) | inactive | 7.5% (inactive) and 29.4% (inactive) | -6.27% (inactive) | 5.7% (inactive)
CCCOc1ccc2nc(NC(=O)OC)[nH]c2c1 | -14.5% (inactive) | 98.6% | -34% (inactive) | 126% | 0.515 | 0.392 | -0.582 | 1.48% (inactive) | -0.47 (inactive) | -3.6e-05 (inactive) | 0.00449 (inactive) | inactive | -11.7% (inactive) | 25.2% (inactive) | 74.2% (active)
COc1ccc2c(c1)c(CC(=O)O)c(C)n2C(=O)c1ccc(Cl)cc1 | -23.8% (inactive) | 104% | -69% (inactive) | 122% | 0.752 | -1.27 | -0.74 | 16.8% (inactive) | -0.474 (inactive) | -6.7e-05 (inactive) | 0.00463 (inactive) | inactive | 2.25% (inactive) and -4% (inactive) | 9.52% (inactive) | 22.4% (inactive)
C1COC(NC(C2CC2)C2CC2)=N1 | 19% (inactive) | 109% | -91.3% (inactive) | 116% | -0.996 | 0.285 | -0.338 | 25.7% (inactive) | -0.468 (inactive) | -4.8e-05 (inactive) | 0.00489 (inactive) | – | 2.12% (inactive) and 18.6% (inactive) | -6% (inactive) | 20.5% (inactive)
CC(=O)Nc1c(I)c(NC(C)=O)c(I)c(C(=O)O)c1I | 21.1% (inactive) | 102% | -43.7% (inactive) | 126% | 0.431 | 0.292 | -0.145 | 11.3% (inactive) | -0.491 (inactive) | -2.1e-05 (inactive) | 0.00549 (inactive) | inactive | 0.515% (inactive) | -2.38% (inactive) | 5.34% (inactive)
Clc1ccc(Cn2c(CN3CCCC3)nc3ccccc32)cc1 | 13.4% (inactive) | 112% | -57.5% (inactive) | 133% | 0.217 | 0.404 | 0.417 | 1.48% (inactive) | -0.551 (inactive) | -3.2e-05 (inactive) | 0.00478 (inactive) | inactive; toxic | 2.55% (inactive) and 22.9% (inactive) | 16.5% (inactive) | 28.2% (inactive)
